“And” between values parts separate entries of the source, which are not always exact repeats. Identical values can stand only once. Records with an inconclusive call do not appear. The source made the active and inactive calls. Calls follow the shape of the dose curve; as a rule, active = well fitted inhibition curve with a large enough effect in the repeat runs; inconclusive = weak or mixed curves; inactive = no such curve, though single readings can be large or run the other way.
molecular target: Estrogen receptor (Homo sapiens) (UniProt P03372); test: qHTS assay to identify small molecule antagonists of the estrogen receptor alpha (ER-alpha) signaling pathway using the BG1 cell line in the presence of 0.1 nM 17-beta-estradiol (AID 1259244); details: VM7Luc4E2 (BG1) ERE-luciferase, antagonist mode, 0.1 nM E2, 22 h; series mostly up to 92.4 µM; activity change, negative = inhibition: at the top concentration; also: nearly all actives have a fitted effect of over 50% in size
Sequence (P03372 whole entry, looked up): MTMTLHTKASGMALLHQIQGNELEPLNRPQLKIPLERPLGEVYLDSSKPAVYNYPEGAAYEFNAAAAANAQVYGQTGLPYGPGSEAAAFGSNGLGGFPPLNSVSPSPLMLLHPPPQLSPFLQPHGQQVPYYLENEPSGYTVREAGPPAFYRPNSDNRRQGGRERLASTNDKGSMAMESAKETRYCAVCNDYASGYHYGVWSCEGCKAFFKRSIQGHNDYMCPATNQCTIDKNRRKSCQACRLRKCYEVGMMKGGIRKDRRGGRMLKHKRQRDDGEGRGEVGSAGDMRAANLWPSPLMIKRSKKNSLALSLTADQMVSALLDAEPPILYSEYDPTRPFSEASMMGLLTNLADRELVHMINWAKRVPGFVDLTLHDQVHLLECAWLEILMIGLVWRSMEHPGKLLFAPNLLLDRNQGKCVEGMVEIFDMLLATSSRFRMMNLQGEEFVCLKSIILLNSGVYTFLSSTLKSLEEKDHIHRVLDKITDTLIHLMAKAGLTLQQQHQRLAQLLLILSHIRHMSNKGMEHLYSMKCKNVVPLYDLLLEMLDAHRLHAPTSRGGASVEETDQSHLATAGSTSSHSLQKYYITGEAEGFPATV
Description: National Center for Advancing Translational Sciences [NCATS]
NIH Chemical Genomics Center [NCGC]
U.S. Environmental Protection Agency [EPA]
National Institutes of Environmental Health Sciences [NIEHS]
National Toxicology Program [NTP]
U.S. Food and Drug Administration [FDA]
Estrogen receptor (ER), a member of the nuclear hormone receptor plays an important role in development, metabolic homeostasis and reproduction. Two subtypes of ER, ER-alpha and ER-beta, have similar expression patterns with some uniqueness in both types. Endocrine disrupting chemicals (EDCs) and their interactions with steroid hormone receptors like ER causes disruption of normal endocrine function. Therefore, it is important to understand the effect of environmental chemicals in ER signaling pathway. For identifying ER antagonists, VM7Luc4E2 cell line was used to screen against Tox21 compound libraries.
VM7Luc4E2 cell line (provided by Denison MS, University of California) endogenously express full-length ER-alpha and is stably transfected with a plasmid containing four estrogen responsive elements (ERE) upstream of a luciferase reporter gene. The current screening for identification of ER-alpha inhibitors against Tox21 compound libraries used lower concentration (0.1 nM) of 17beta-Estradiol as a stimulator.
Tox21 Assay Protocol Summary:
VM7Luc4E2 cells were cultured in phenol red free assay medium containing 10% charcoal stripped FBS for 5 days prior to the assay. The cells were dispensed at 4,000 cells/well in 4 uL of assay medium into white wall/solid-bottom 1536-well plates (Corning Life Sciences, Corning, NY) using a Multidrop Combi (ThermoFisher Scientific, Waltham, MA) dispenser. After the assay plates were incubated at 37C and 5% CO2 for 24 hr, 23 nL of compounds dissolved in DMSO, positive controls or DMSO only was transferred to the assay plates by a Pintool station (Kalypsys, San Diego, CA). The transfer of compounds was followed by the addition of 1 uL of 0.1 nM (final concentration) agonist (17beta-Estradiol)/assay medium using a Flying Reagent Dispenser (FRD, Aurora Discovery, San Diego, CA). The plates were incubated at 37C and 5% CO2 for 22 hr. For luciferase reporter gene assay, 4 uL of ONE-Glo reagent (Promega Corporation, Madison, WI) was added to each well using the FRD and after 30 min incubation at room temperature luminescence intensity was measured using ViewLux plate reader (PerkinElmer, Shelton, CT).
% is scaled to controls: 0 for no effect and ±100 for the full control effect; potency is read from the fitted curve at half-maximal effect.

| Structure (SMILES) | activity change, negative = inhibition | Potency |
| --- | --- | --- |
| O=Cc1ccc(F)cc1 | 11.9% (inactive) |  |
| CCCCCCCCCCCCOC(=O)c1cc(O)c(O)c(O)c1 |  | 30.5 µM (active) and 34.4 µM (active) |
| Cc1ccc2ccc3cccc4ccc1c2c34 | 30.1% (inactive) |  |
| CCCCNc1c(C(=O)OCC)c(C)nc2c1cnn2CC | -4.7% [at 42.5 µM] (inactive) |  |
| C=CC/C=C/C/C=C/C/C=C/C | 0.138% (inactive) |  |
| CCO[Si](C)(C)OCC | -8.62% (inactive) |  |
| Cc1cnccn1 | 1.01% (inactive) |  |
| O=C(O)Cc1ccc(OCCNC[C@H](O)c2ccccc2)cc1 | 5.77% [at 42.5 µM] (inactive) |  |
| O=C1c2c(O)ccc([N+](=O)[O-])c2C(=O)c2c([N+](=O)[O-])ccc(O)c21 |  | 27.1 µM (active) |
| CCCCCCCCCCCCCC[n+]1ccccc1 |  | 2.17 µM (active) |
| C=CC(C)(CCC=C(C)C)OC(=O)/C=C/c1ccccc1 (stereo not given) | 11.7% (inactive) |  |
| CC(C)(C)c1n[nH]c(=O)n(N)c1=O | 6.15% (inactive) |  |
| CCCCCCCOC(=O)c1ccccc1C(=O)OCCCCCCC | -8.08% (inactive) |  |
| ClC/C=C\CCl | 0.411% (inactive) |  |
| CO[Si](CCC1CCC2OC2C1)(OC)OC (stereo not given) | 5.8% (inactive) |  |
| C=CC(=O)OCCN(CC)CC | 5.92% (inactive) |  |
| CCCCCCOc1ccc(O)cc1 | -5.15% (inactive) |  |
| CCCCCCCCCCOCC(O)CN (stereo not given) | 4.53% [at 42.5 µM] (inactive) |  |
| S=P(N1CC1)(N1CC1)N1CC1 | -5.62% (inactive) |  |
| CN1CCN(C2Cc3ccccc3Sc3ccc(Cl)cc32)CC1 (stereo not given) | -6.56% [at 42.5 µM] (inactive) |  |

| Structure (SMILES) | activity change, negative = inhibition | Potency |
| --- | --- | --- |
| c1cc[nH]c1 | 3.98% (inactive) |  |
| COc1cc(C(=O)NS(=O)(=O)c2ccccc2C)ccc1Cc1cn(C)c2ccc(NC(=O)OC3CCCC3)cc12 | 0.995% [at 42.5 µM] (inactive) |  |
| CC=O |  | 0.403 µM (active) |
| O=C1C=CC(=O)N1c1ccccc1 |  | 61.1 µM (active) |
| CC(C)C(=O)OCc1ccccc1 | -9.04% (inactive) |  |
| CCC(C)c1ccccc1 (stereo not given) | 0.125% (inactive) |  |
| C=CC(=O)OCC(O)COc1ccccc1 (stereo not given) | 5.84% (inactive) |  |
| CC(C)(C)C1=CC(=O)C=C(C(C)(C)C)C1=O | -1.77% (inactive) |  |
| CC(COC(=O)c1ccccc1)OC(=O)c1ccccc1 (stereo not given) | 0% (inactive) |  |
| Cc1ccc(CCn2c3c(c4cc(Cl)ccc42)CN(C)CC3)cn1 | 2.84% [at 42.5 µM] (inactive) |  |
| COc1ccc(C#N)cc1 | -10.2% (inactive) |  |
| CNC(=S)NN |  | 48.6 µM (active) |
| Oc1cc2ccccc2cc1O | -17.8% (inactive) |  |
| C=C/C=C/C=C/CCCCC | -0.135% [at 19 µM] (inactive) |  |
| CC(C(O)c1ccccc1)N(C)CCOC(c1ccccc1)c1ccccc1 (stereo not given) | -22.8% [at 42.5 µM] (inactive) |  |
| Cc1cccc(C)n1 | 1.27% (inactive) |  |
| COC(=O)CC(C)CCC=C(C)C (stereo not given) | -0.855% (inactive) |  |
| O=C(Nc1ccc(Cl)cc1)Nc1ccc(Cl)c(C(F)(F)F)c1 |  | 9.44 µM (active) |
| CCN(CC)CCNc1ccc(CO)c2sc3ccccc3c(=O)c12 | -49.7% [at 42.5 µM] (inactive) |  |
| CCCCCCCC/C=C\CCCCCCCC(=O)OCCOC(=O)CCCCCCC/C=C\CCCCCCCC | 0.559% (inactive) |  |
